Assay results: PubChem BioAssay (NCI)
Compounds without any hit were thinned out: in the full panel of roughly 83,000, 20% have a hit.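 Step 1: grow cells in 96-well plates. Step 2: add test compound at a single concentration. Step 3: incubate 48 h. Step 4: record percent growth.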 Values without a mark were called inactive. Active and inactive are the calls of the source. Rule for the calls: active = growth percent below 10; inactive = the rest.

Columns and labels:
Test in all cases: NCI-60 one-dose screen, 48 h (100 = growth as untreated, 0 = no growth, -100 = all killed)
Conditions in all cases: 10 µM unless noted
HCT-15 colon = system: HCT-15 colon
HT29 colon = system: HT29 colon
SNB-75 CNS = system: SNB-75 CNS
SNB-19 CNS = system: SNB-19 CNS
U251 CNS = system: U251 CNS
PC-3 prostate = system: PC-3 prostate
SK-MEL-5 melanoma = system: SK-MEL-5 melanoma
UACC-62 melanoma = system: UACC-62 melanoma
LOX IMVI melanoma = system: LOX IMVI melanoma
SK-MEL-28 melanoma = system: SK-MEL-28 melanoma

| Compound | growth (HCT-15 colon) | growth (HT29 colon) | growth (SNB-75 CNS) | growth (SNB-19 CNS) | growth (U251 CNS) | growth (PC-3 prostate) | growth (SK-MEL-5 melanoma) | growth (UACC-62 melanoma) | growth (LOX IMVI melanoma) | growth (SK-MEL-28 melanoma) |
| --- | --- | --- | --- | --- | --- | --- | --- | --- | --- | --- |
| Cc1nc(N)sc1-c1csc(Nc2ccc(C(F)(F)F)cc2)n1 | 7.03% (active) | -27.6% (active) | 56.5% | 47.3% | 53.3% | 36.5% | -43% (active) | 22.2% | 6.07% (active) | 42.1% |
| O=C(CCCCCCNC(=O)C(O)(O)C(F)(F)F)Nc1ncc(-c2ccc(Br)cc2)s1 | 3.85% (active) | 1.78% (active) | 35.9% | 2.52% (active) | -35.4% (active) | 10.5% | -70.3% (active) | -52.1% (active) | -89.7% (active) | 3.46% (active) |
| C#Cc1nc(C(=O)NCCCCCCC(=O)NO)cs1 | 41.3% | 5.53% (active) | -65.2% (active) | 30.6% | 6.04% (active) | 14.3% | -55.9% (active) | -63.1% (active) | -84.6% (active) | -53.1% (active) |
| CC(=O)/C(N=Nc1ccc2oc(=O)ccc2c1)=C(\C)O | 16.5% | 24.4% | 67.8% | 29% | 23.3% | 20.7% | 9.01% (active) | 33.8% | 19% | 47.3% |
| CN1CCN(Cc2ccc(NC(=O)c3cncc(C#Cc4cnc5ccc(N6CCOCC6)nn45)c3)cc2C(F)(F)F)CC1 | -53.9% (active) | -71.2% (active) | -46.3% (active) | -20.3% (active) | -92.8% (active) | -7.08% (active) | -95.9% (active) | -62.2% (active) | -93.8% (active) | -76.4% (active) |
| CN1CCN(c2ccc(Nc3nc(NCCCNS(=O)(=O)c4ccc(C(F)(F)F)cc4)c4sccc4n3)cc2)CC1 | -72.7% (active) | -75.8% (active) | -79.5% (active) | 17.5% | -83.4% (active) | 20.7% | -95% (active) | -80.3% (active) | -83.6% (active) | -92.8% (active) |
| Clc1ccc2[nH]cc(-c3nn4cc(-c5cccnc5)nc4s3)c2c1 | 95.1% | 98.7% | 90.5% | 100% | 93.8% | 88.6% | 96.2% | 90.1% | 123% | 101% |
| Cc1ccc2c(n1)C(=O)C(Cl)=C(Nc1cc(C(F)(F)F)cc(C(F)(F)F)c1)C2=O | 6.82% (active) | 102% | 98.3% | 90.6% | 85.2% | 80.5% | 77% | 79.9% | 66.2% | 88.7% |
| Cn1ncc2c(C(=O)c3ccc(F)cc3)nc(C(C)(C)C)nc21 | 97.7% | 104% | 89.6% | 95.4% | 98.6% | 92.5% | 100% | 98% | 95.7% | 98% |
| Cc1ccc(C(=O)CSc2nc3ccccc3c(=O)n2C)cc1 | 94.5% | 111% | 75.5% | 94.9% | 94.6% | 88.5% | 81.4% | 70.3% | 93% | 101% |
| N#Cc1nc(-c2ccc(Cl)cc2)oc1N1CCC(S(=O)(=O)N2CCOCC2)CC1 | 105% | 98% | 94.2% | 92.2% | 102% | 95.4% | 98.1% | 94.1% | 81.7% | 101% |
| O=C(CCCCCCNC(=O)C(O)(O)C(F)(F)F)Nc1ccc(Br)cc1 | 20.8% | 2.18% (active) | 33.9% | 14.7% | -21.3% (active) | 31.6% | -68.3% (active) | -50% (active) | -75.2% (active) | 9.41% (active) |
| CN(C)S(=O)(=O)c1ccc(-c2nc(C(Cl)Cl)nc3cc(-c4ccccc4)nn23)cc1 | 47.7% | 45.6% | 84.7% | 85.2% | 66.2% | 87.7% | 92% | 11.7% | 44.5% | -4.08% (active) |
